Data as given in PubChem BioAssay (NCATS).
Records with an inconclusive call do not appear. Entries that show only a call come without a potency. Activity calls are given as the source filed them. Unless noted, the call rests on the fitted dose curve; in most records, active means well fitted curve in the direction sought with a large enough effect; inconclusive means small, poorly fitted or top-dose-only effect, or another doubt; inactive means no such curve, though single readings can be large; an effect the other way counts as inactive or inconclusive.

How the values were obtained:
[1] = qHTS assay for measurement of the activity of small molecule inhibitors on Zika virus induced Caspase-3 activity in human iPSC derived neural progenitor cells (hNPCs) (AID 1224857); details: hNPCs ZIKV-induced caspase-3/7, Caspase-Glo luminescence, 6 h; series mostly up to 45.7 µM; further: nearly all actives have a fitted effect of over 65% in size
In short: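 Cells were plated at 350 per well and grown 16 to 20 hours. Compound pretreatment lasted one hour, after which ZIKV (2 FFU/cell) was added for 6 hours. Percent inhibition was normalized between uninfected and infected controls.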

[2] = qHTS assay for measurement of the activity of small molecule inhibitors on Zika virus induced Caspase-3 activity in human astrocytoma cells (AID 1224859); details: SNB-19 ZIKV-induced caspase-3/7, luminescence, 6 h; series mostly up to 45.7 µM
In short: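 Percent inhibition of virus-induced caspase-3/7 signal is calculated against uninfected and ZIKV-infected control cells. Cells are SNB-19, infected at 2 FFU/cell for 6 h after 1 h compound exposure.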

[3] = qHTS assay to identify small molecule inhibitors of chordoma cells - UCH-2 (AID 1259356); details: UCH-2 chordoma viability, CellTiter-Glo ATP luminescence, 48 h; series mostly up to 46.1 µM; further: potency means the concentration at half of the fitted maximal effect
[4] = qHTS profiling of the MIPE4 collection as inhibitors of Plasmodium falciparum (DD2) proliferation (AID 743345; call rule not given here); details: P. falciparum Dd2 in erythrocytes, SYBR Green DNA, 72 h; at 28.5 µM (top of the series) unless noted
In short: (§1)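 Erythrocytes infected with P. falciparum (0.3% parasitemia, 2.5% hematocrit) incubated with compounds 72 h at 37 C, 5% CO2. Lysis with saponin/Triton buffer containing SYBR Green I, overnight at room temperature in the dark; DNA fluorescence (485/535 nm) normalised to 0.29 uM artemisinin and DMSO.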

[5] = qHTS profiling of the MIPE4 collection as inhibitors of Plasmodium falciparum (DD2) proliferation (Rep 2) (AID 743346; call rule not given here); details: P. falciparum Dd2 in erythrocytes, SYBR Green DNA, 72 h; at 28.5 µM (top of the series) unless noted
In short: as §1

[6] = qHTS profiling of the MIPE4 collection as inhibitors of Plasmodium falciparum (HB3) proliferation (AID 743347; call rule not given here); details: P. falciparum HB3 in erythrocytes, SYBR Green DNA, 72 h; at 28.5 µM (top of the series) unless noted
In short: as §1

[7] = Identifying Small Molecule Inhibitors of Pancreatic Cancer Stem Cells (A2780, Spheroid) (AID 1259357); details: A2780 spheroid viability;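 further: spheroids pre-formed over 14 days in stem cell medium on hydrogel; potency means the concentration at half of the fitted maximal effect; compound exposure lasted 48 h before the ATP luminescence read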
In short: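 Pre-formed 14-day tumor spheroids or adherent cells dosed and incubated 48 h, 37C, 5% CO2. Viability assessed by CellTiter-Glo.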

[8] = Identifying Small Molecule Inhibitors of Pancreatic Cancer Stem Cells (Panc1, Spheroid) (AID 1259359); details: Panc1 spheroid cancer stem cell viability;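 further: potency means the concentration at half of the fitted maximal effect; compound exposure lasted 48 h before reading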
In short: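 Viability is scored by CellTiter-Glo luminescence 48 h after dosing, expressed as percent activity against vehicle and no-cell references. Spheroid formats rely on cells cultured 14 days in stem cell media beforehand.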

[9] = qHTS assay to identify small molecule inhibitors of chordoma cells - UCH-1 (AID 1259355); details: UCH-1 chordoma viability, CellTiter-Glo, 48 h, combination, with auranofin plus four topoisomerase inhibitors; series mostly up to 46.1 µM; further: nearly all actives have a fitted effect of over 55% in size
In short: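 Luminescent ATP read-out (CellTiter-Glo, 30min at room temperature) measured viability of UCH-1 cells exposed for 48hr to test drugs at 15 concentrations, co-dosed with a five-agent combination of auranofin, camptothecin, doxorubicin, rubitecan and topotecan.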

CC(=O)O[C@]1(C(C)=O)CC[C@H]2[C@@H]3C[C@H](C)C4=CC(=O)CC[C@]4(C)[C@H]3CC[C@@]21C
outcome [1]: inactive | outcome [2]: inactive | Potency [3]: inactive

C=C(CC)C(=O)c1ccc(OCC(=O)O)c(Cl)c1Cl
outcome [1]: inactive | outcome [2]: inactive | Potency [3]: inactive

CCN(CCCCOC(=O)c1ccc(OC)c(OC)c1)C(C)Cc1ccc(OC)cc1 (centres undefined)
outcome [1]: inactive | outcome [2]: inactive | Potency [3]: inactive

O=C1OCCN1/N=C/c1ccc([N+](=O)[O-])o1
outcome [1]: inactive | outcome [2]: inactive | Potency [3]: inactive

Cc1ncc(CSSCc2cnc(C)c(O)c2CO)c(CO)c1O
outcome [1]: inactive | outcome [2]: inactive | Potency [3]: inactive

CCN(CC)C(=O)/C(C#N)=C/c1cc(O)c(O)c([N+](=O)[O-])c1
outcome [1]: inactive | outcome [2]: inactive | Potency [3]: inactive

Oc1ccc(O)cc1
outcome [1]: inactive | outcome [2]: inactive | Potency [3]: inactive

CCOc1ccc2nc3cc(N)ccc3c(N)c2c1
outcome [1]: inactive | outcome [2]: inactive | Potency [3]: inactive

CC(=O)OCC(=O)[C@@]12N=C(C)O[C@@H]1C[C@H]1[C@@H]3CCC4=CC(=O)C=C[C@]4(C)[C@H]3[C@@H](O)C[C@@]12C
outcome [1]: inactive | outcome [2]: inactive | Potency [3]: inactive

C[C@]12C=CC(=O)C=C1[C@@H](F)C[C@@H]1[C@@H]2[C@@H](O)C[C@@]2(C)[C@H]1CC[C@]2(O)C(=O)CO
outcome [1]: inactive | outcome [2]: inactive | Potency [3]: inactive

CC(C)(C)CC(C)(C)c1ccc(OCCOCC[N+](C)(C)Cc2ccccc2)cc1
outcome [1]: inactive | outcome [2]: inactive | Potency [3]: inactive

CC(=O)[C@H]1CC[C@H]2[C@@H]3C[C@H](C)C4=CC(=O)CC[C@]4(C)[C@H]3[C@@H](O)C[C@]12C
outcome [1]: inactive | outcome [2]: inactive | Potency [3]: inactive

CNCCC=C1c2ccccc2CCc2ccccc21
outcome [1]: inactive | outcome [2]: inactive | Potency [3]: inactive

NC[C@H]1O[C@H](O[C@H]2[C@H](O[C@@H]3O[C@H](CO)[C@@H](O)[C@H]3O)C(O)[C@H](N)C[C@@H]2N)[C@H](N)[C@@H](O)[C@@H]1O (some centres undefined)
activity change, negative = inhibition [1]: 16.5% [at 9.06 µM] (inactive) | activity change, negative = inhibition [2]: 3.88% [at 9.06 µM] (inactive) | Potency [3]: inactive

COc1cc(OC)cc(OC)c1
outcome [1]: inactive | outcome [2]: inactive | Potency [3]: inactive

CCCCC(CC)CN=C(N)NC(N)=NCCCCCCN=C(N)NC(N)=NCC(CC)CCCC (centres undefined)
outcome [1]: inactive | outcome [2]: inactive | Potency [3]: 25.9 µM (active)

OC[C@H]1O[C@@H](n2cnc3c(=S)nc[nH]c32)[C@H](O)[C@@H]1O
outcome [1]: inactive | outcome [2]: inactive | Potency [3]: inactive

CC(=O)OCC(=O)[C@@]12OC(C)(C)O[C@@H]1C[C@H]1[C@@H]3C[C@H](F)C4=CC(=O)C=C[C@]4(C)[C@@]3(F)[C@@H](O)C[C@@]12C
outcome [1]: inactive | outcome [2]: inactive | Potency [3]: inactive

Oc1ccc(Cl)cc1Sc1cc(Cl)ccc1O
outcome [1]: inactive | outcome [2]: inactive | Potency [3]: inactive

CC(O)(P(=O)(O)O)P(=O)(O)O
outcome [1]: inactive | outcome [2]: inactive | Potency [3]: inactive

CCCN1CCCC[C@H]1C(=O)Nc1c(C)cccc1C
outcome [1]: inactive | outcome [2]: inactive | Potency [3]: inactive

CC1(C)O[C@@H]2[C@@H](CO[C@@]3(COS(N)(=O)=O)OC(C)(C)O[C@@H]23)O1
outcome [1]: inactive | outcome [2]: inactive | Potency [3]: inactive

NC(=O)C(=O)N/N=C/c1ccc([N+](=O)[O-])o1
outcome [1]: inactive | outcome [2]: inactive | Potency [3]: inactive

C[C@@H]1C[C@H]2[C@@H]3C[C@H](F)C4=CC(=O)C(Cl)=C[C@]4(C)[C@@]3(F)[C@@H](O)C[C@]2(C)[C@@]1(O)C(=O)CO
outcome [1]: inactive | outcome [2]: inactive | Potency [3]: inactive

COc1cc2c(cc1O)CC[C@@H]1[C@@H]2CC[C@]2(C)[C@@H](O)CC[C@@H]12
parasite growth remaining, % of DMSO control (lower = more inhibition) [4]: 96.4% | parasite growth, % of control (lower = inhibition) [5]: 130% | growth, % of control [6]: 83.5%

COc1ccc(CN2CCN(C(c3ccc(F)cc3)c3ccc(F)cc3)CC2)c(OC)c1OC
parasite growth remaining, % of DMSO control (lower = more inhibition) [4]: 8.3% | parasite growth, % of control (lower = inhibition) [5]: 26.6% | growth, % of control [6]: 6.18%

Nc1ccn([C@@H]2O[C@H](CO)[C@@H](O)C2(F)F)c(=O)n1
Potency [7]: 0.481 µM (active) | Potency [8]: 0.0171 µM (active)

COc1cccc2c1C(=O)c1c(O)c3c(c(O)c1C2=O)C[C@@](O)(C(=O)CO)C[C@@H]3O[C@H]1C[C@H](N)[C@H](O)[C@H](C)O1
Potency [8]: 5.9 µM (active)

C=C1C(=C/C=C2\CCC[C@]3(C)[C@@H]([C@H](C)/C=C/[C@@H](O)C4CC4)CC[C@@H]23)C[C@@H](O)C[C@@H]1O
outcome [2]: inactive | Potency [9]: inactive | Potency [3]: inactive

CC(C)(C(=O)c1cccnc1)c1cccnc1
outcome [2]: inactive | Potency [3]: inactive

C[C@@H]1C(=O)NC2=Nc3cccc(Cl)c3CN21
outcome [2]: inactive | Potency [9]: inactive | Potency [3]: inactive
